Here are results for 40 molecules from PubChem BioAssay (NCATS).

Results filed as inconclusive are left out. Entries that show only a call come without a potency. Calls of active or inactive are those of the source. Calls follow the shape of the dose curve; as a rule, active = well fitted inhibition curve with a large enough effect; inconclusive = small, poorly fitted or top-dose-only effect; inactive = flat fitted curve, though single readings scatter.
Potency is read from the fitted curve at half-maximal effect.

The assay concerns CP247. Briefly: qHTS profiling for inhibitors of Plasmodium falciparum proliferation (AID 504749). Also: nearly all actives have a fitted effect of over 60% in size. Conditions: P. falciparum in erythrocytes, SYBR Green DNA, 72 h; series mostly up to 28.7 µM. The essentials: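 Each compound contacts P. falciparum-infected red blood cells for 72 h at 37 C; lysis buffer (Tris, EDTA, saponin, Triton X, SYBR Green I) is added and fluorescence measured next morning; values normalized to controls.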
As to `C#C[C@]1(O)CC[C@H]2[C@@H]3CCc4cc(OC)ccc4[C@H]3CC[C@@]21C`, the Potency result was “inactive”.
Take `CCCCNC(=O)NS(=O)(=O)c1ccc(N)cc1`: the Potency result is “inactive”.
With `Nc1ccc(C(=O)NCC(=O)O)cc1` the entry was “inactive”; with `OC1C(O)C(O)C(O)C(O)C1O` (stereo not given), “inactive”.
With `O=S(=O)(O)c1ccc(O)cc1` the entry was “inactive”.
With `COc1cc(C(=O)NCc2ccc(OCCN(C)C)cc2)cc(OC)c1OC` the entry was “inactive”; with `COc1cc(C)nc(-n2nc(C)cc2OC)n1`, “inactive”.
For the molecule `CC(=O)Oc1ccc(C)cc1`, the Potency entry is “inactive”.
The result for `CC(=O)NC(=O)c1ccccc1O` reads “inactive”; that for `FC(F)(F)C(F)(F)C(F)(F)C(F)(F)C(F)(F)C(F)(F)C(F)(F)C(F)(F)Br`, “inactive”.
With `c1ccc(-c2nc[nH]c2-c2ccccc2)cc1` the entry was “inactive”; with `CCNC(=O)NCc1cccc(Cl)c1`, “inactive”; with `O=C(O)Cc1csc(-c2ccc(Cl)cc2)n1`, “inactive”.
With `Nc1nc(-c2ccccc2)c(Br)c(=O)[nH]1` the entry was “inactive”; with `O=c1[nH]c(=O)n([C@H]2C[C@H](O)[C@@H](CO)O2)cc1F`, “inactive”; with `CC(=O)Nc1ncc([N+](=O)[O-])s1`, “inactive”.
`Cc1cccc(C)c1NC(=O)CN1CCCCCC1`: the Potency result was “inactive”.
`CC[C@H](c1ccc(O)cc1)[C@@H](CC)c1ccc(O)cc1`: the Potency result was “inactive”.
The result for `Cc1c(-c2ccccc2)oc2c(C(=O)OCCN3CCCCC3)cccc2c1=O` reads “inactive”; that for `CCCCCCCCCCCCCCCCO`, “inactive”.
As for `Oc1ccccc1C=NCc1ccccc1`, the Potency result was “inactive”.
With `CCN(CC)CCNC(=O)COc1ccc(OC)cc1` the entry was “inactive”; with `COc1cc(N)c(Cl)cc1C(=O)NC1CCN(Cc2ccccc2)CC1`, “inactive”.
With `Cc1cc(NS(=O)(=O)c2ccc(N)cc2)nc(C)n1` the entry was “inactive”; with `CC(=O)OC[C@H]1O[C@@H](n2ncc(=O)[nH]c2=O)[C@H](OC(C)=O)[C@@H]1OC(C)=O`, “inactive”; with `CCOc1ccccc1OCCN[C@H](C)Cc1ccc(OC)c(S(N)(=O)=O)c1`, “inactive”.
On to `O=C(NCCc1c[nH]c2ccccc12)c1cccnc1`, for which the Potency entry is “inactive”.
On to `Cc1ccccc1OCC(O)CO` (stereo not given), for which the Potency entry was “inactive”.
With `Cc1cc(C)cc(OCC2CNC(=O)O2)c1` (stereo not given) the entry was “inactive”; with `CCOc1cc(OCC)c(C(=O)CCC(=O)O)cc1OCC`, “inactive”.
The result for `N#CCC(=O)NN` reads “inactive”; that for `O=C(O)C(Cc1cc(I)c(O)c(I)c1)c1ccccc1` (stereo not given), “inactive”.
The result for `CCCCCCCC/C=C\CCCCCCCCN` reads “inactive”.
As for `CC1=C(C(=O)O)N2C(=O)[C@@H](NC(=O)[C@H](N)c3ccccc3)[C@H]2SC1`, the Potency result is “inactive”.
Take `CCN(CC)CCNc1ccc(CO)c2sc3ccccc3c(=O)c12`: the Potency is 891 nM (active).
The result for `Cl/C(=C\n1cncn1)c1ccc(Cl)cc1Cl` reads “inactive”; that for `CCCCCCCCCCCCCCCC(=O)O`, “inactive”; that for `CC(C)CCCC(C)N` (stereo not given), “inactive”.
Consider `CCOC(=O)c1ccc(N)cc1`, for which the Potency result was “inactive”.
As for `Cc1c[nH]c2ccccc12`, the Potency result is “inactive”.
